Structures are written as SMILES. The panel holds about 83,000 compounds, 20% with a hit somewhere; the sample as a whole holds those more often.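 How to read the values: 0–100, growth inhibition (40 = 60% inhibited); 0, no net growth; -100 to 0, cell death (-40 = 40% of starting cells died; -100 = all dead).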 Active and inactive are the calls of the source. Rule for the calls: active = growth percent below 10; inactive = the rest.

The source of these data is PubChem BioAssay (NCI).

For this assay, the system named is HL-60(TB) leukemia. The assay is described as follows: NCI-60 one-dose screen, 48 h (100 = growth as untreated, 0 = no growth, -100 = all killed). Particulars: 10 µM unless noted.
On to `COc1cc2c(cc1OC)CN(CCCCOc1cc(O)c3c(=O)cc(-c4ccccc4)oc3c1)CC2`, for which the growth was 7.79% (active).

With `CC1=C(C(=O)c2ccccc2)C(c2cccc(Cl)c2Cl)n2c(nc3ccccc32)N1` (stereo not given), the growth was 36.1% (inactive). To `COc1ccc(/C(CSc2nnc(-c3c[nH]c4ccccc34)n2-c2ccccc2)=N/O)cc1` belongs 3.87% (active). To `O=C(CNc1nc(-c2ccccc2)cs1)Nc1cccc([N+](=O)[O-])c1` belongs -8.94% (active). Turning to `Cn1cc(-c2cc(N)n3nc(-c4cn(C)c5ccccc45)cc3n2)c2cc(Br)ccc21`, the growth is -32.3% (active).

In the case of `CCC1(OC(=O)c2ccccc2SSCCOC(=O)CCCCC2SCC3NC(=O)NC32)C(=O)OCc2c1cc1n(c2=O)Cc2cc3ccccc3nc2-1` (stereo not given), the growth is 76.7% (inactive). Then `O=C(Nc1ccc(OCc2ccc(Cl)cc2)cc1)Nc1ccc(Cl)c(C(F)(F)F)c1`, with 0.65% (active); and `C#CCOc1ccc(/C=N/Nc2nc(-c3ccc(Cl)cc3)cs2)cc1OC`, with 20.1% (inactive).

For `O=C(/C=C1\C(=O)N(Cc2ccccc2)c2ccccc21)c1cc2ccccc2oc1=O`, the growth was 93% (inactive). Consider `CCCCSc1nc(Nc2ccc(C(C)=O)cc2)c(C#N)c(-c2ccc(OC)cc2)n1`, for which the growth was 88% (inactive). Then `Cc1ccc2nc(NC(=O)Nc3cccc(Cl)c3)sc2c1`, with 95.7% (inactive); and `O=C(Nc1cc(Cl)cc(Cl)c1)Nc1cc(Cl)cc(Cl)c1`, with -15.1% (active); and `Cc1ccc(S(=O)(=O)Nc2ccc(-c3ccc4c(c3)NC(=O)/C4=C\c3ccc[nH]3)cc2)cc1`, with 39.3% (inactive).

As to `COc1ccc(-c2cc(-c3ccccc3)c(C#N)c(=O)[nH]2)cc1S(N)(=O)=O`, the growth is 142% (inactive). Then `COc1ccc(CN2[C@@H](C(=O)NCc3ccc(C(=O)NO)cc3)Cc3c([nH]c4ccccc34)[C@@H]2C)cc1`, with -5.52% (active); and `O=C(c1ccc(Cl)cc1)C1[C@H](c2ccc(Br)cc2)[C@@H](c2ccccc2)NC12C(=O)Nc1ccccc12` (stereo not given in full), with -32% (active); and `CC(C)C[C@H](NC(=O)CNC(=O)C[C@H]1O[C@@H]2OC3(C)CC[C@H]4[C@H](C)CC[C@@H]([C@H]1C)[C@@]24O3)B(O)O`, with 3.8% (active). To `COc1cc(/C=C/C(=O)c2cnn(-c3cc(=O)[nH]c4ccc(Br)cc34)c2C)cc(OC)c1OC` belongs -19.6% (active); to `COc1ccc(-c2ccnc(SCc3cc4ccccc4[nH]c3=O)n2)cc1OC`, 87% (inactive); to `CCCn1c(=O)c2[nH]c(-c3ccc(OCc4nc5ccc(C(F)(F)F)cc5[nH]4)cc3)nc2n(CCC)c1=O`, 55.9% (inactive). As to `CC(C)(C)c1cc(-c2cc(-c3ccccc3)[nH]c(=O)c2C#N)cc(C(C)(C)C)c1`, the growth was 82.3% (inactive). `O=C(CSc1nnc(-c2ccc3nc(-c4ccccc4)[nH]c3c2)o1)Nc1ccc(Br)cc1`: the growth was 51.3% (inactive). To `O=C(N/N=C/c1ccc(Cl)cc1)c1ccc(OCc2nc3ccc(Cl)cc3[nH]2)cc1` belongs 81.7% (inactive).

Regarding `Nc1cc2ccccc2c(=O)n1NC(=O)c1ccc(Br)cc1`, the growth was 99.4% (inactive). For the compound `O=C(Nc1nc2ccc([N+](=O)[O-])cc2s1)Nc1cc(Cl)ccc1I`, the growth is -47.7% (active). Then `O=C(N/N=C/c1ccc(B(O)O)o1)c1[nH]c2ccc(Br)cc2c1-c1ccccc1`, with -29.3% (active); and `COc1ccc(NC(=O)Cn2c(/C=C/c3ccc([N+](=O)[O-])cc3)nc3ccccc3c2=O)cc1`, with 112% (inactive); and `Cc1ccc(C(C(=O)NC2CCCCC2)N(Cc2ccccc2Cl)C(=O)c2ccc(CN3CCOCC3)o2)o1` (stereo not given), with 84.6% (inactive). Regarding `C=C1CCC2C3(C)COC(c4c(F)cccc4F)OC3CCC2(C)C1C/C=C1/C(=O)OCC1O` (stereo not given), the growth is 6.75% (active).

In the case of `Cn1cc(-c2cc(N)n3nc(-c4c[nH]c5ccc(Br)cc45)cc3n2)c2cc(Br)cnc21`, the growth is -44.2% (active). To `COc1cc(C2CC(c3cc(OC)c(OC)c(OC)c3)=NN2c2ccccc2)ccc1OCc1ccc(C)cc1` (stereo not given) belongs 101% (inactive).

As for `O=C(Nc1ccc(F)c(Cl)c1)c1cc(-c2ccc(F)cc2F)ccc1O`, the growth was -41.3% (active). For `COc1nccnc1NS(=O)(=O)c1ccc(NC2=C(Cl)C(=O)c3nc(C)ccc3C2=O)cc1`, the growth is 100% (inactive). Then `Cn1cc(-c2cc(N)n3nc(-c4c[nH]c5ccccc45)cc3n2)c2cc(Br)cnc21`, with -66.7% (active). To `O=C(CSc1nc2ccccc2c(=O)[nH]1)Nc1ccccc1C(=O)O` belongs 103% (inactive).
